# From PubChem BioAssay
# Activity calls are given as the source filed them.
# Key:
# [1] = test system: Human papillomavirus type 1a protein E7 (residues 44-93); assay: small molecules binding HPV E7 44-93 – biochemical, small-molecule microarray, residues 44-93, 635 nm fluorescence, primary screen (AID 1108); conditions: fluorescence 635 nm, higher = more signal;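 note: E7 fragment applied at 1 µg/mL in TBST for 1 h at 4 C; score combines spot fluorescence with its signal to noise ratio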
# [2] = hepatitis C replication reporter changes, two-sided – Huh7 cells, luciferase reporter, HCV replication inhibitor project, primary screen (AID 1109); conditions: Huh7 HCV replicon luciferase reporter, 48 h; higher = more signal;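 note: huh7 hepatoma cells harbouring a luciferase neomycin HCV replicon reporter; luciferase luminescence as measure of HCV replicon replication; test concentration not given here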
# [3] = target: Left-right determination factor 2 (Homo sapiens) (UniProt O00292); assay: small molecules binding LEFTY2 protein – biochemical, small-molecule microarray, 635 nm fluorescence scan, primary screen (AID 1110); conditions: higher = more signal
# Sequence of Left-right determination factor 2 (Homo sapiens) (O00292 whole entry, looked up): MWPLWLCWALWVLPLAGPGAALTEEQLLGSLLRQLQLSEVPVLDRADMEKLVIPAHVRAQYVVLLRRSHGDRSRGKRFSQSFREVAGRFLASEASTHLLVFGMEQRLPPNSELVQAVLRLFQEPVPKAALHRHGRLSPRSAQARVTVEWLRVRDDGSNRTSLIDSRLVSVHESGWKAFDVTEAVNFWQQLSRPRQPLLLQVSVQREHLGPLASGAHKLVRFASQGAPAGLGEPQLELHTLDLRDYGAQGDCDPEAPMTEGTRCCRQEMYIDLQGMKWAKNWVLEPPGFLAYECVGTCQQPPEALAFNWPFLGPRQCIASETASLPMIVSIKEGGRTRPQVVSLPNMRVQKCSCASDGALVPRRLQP
# [4] = target: Calmodulin-1 (Homo sapiens) (UniProt P0DP23); assay: small molecules binding calmodulin-1 with EGTA – biochemical, small-molecule microarray, Cy5-labelled CALM1, profiling panel (AID 1111); conditions: Cy5-CALM1 binding fluorescence, higher = more signal;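 note: labelled calmodulin applied in Tris saline Tween buffer holding calcium plus EGTA and DTT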
# [5] = target: Calmodulin-1 (Homo sapiens) (UniProt P0DP23); assay: small molecules binding Ca-loaded calmodulin-1 – biochemical, small-molecule microarray, Cy5-labelled CALM1, plus calcium, artefact control for SMM control-protein annotation, profiling panel (AID 1112); conditions: Cy5-CALM1 binding fluorescence, higher = more signal;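 note: score merges spot fluorescence with signal to noise from triplicate slides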
# [6] = probe aWnt5a binding to arrayed compounds – biochemical, biotinylated probe, 635/667 nm fluorescence, primary screen (AID 1113); conditions: small-molecule microarray, higher = more signal;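 note: score merges 667 nm fluorescence intensity with signal-to-noise per printed feature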
# [7] = probe aShh binding to arrayed compounds – biochemical, biotinylated probe, 635/667 nm fluorescence, primary screen (AID 1114); conditions: small-molecule microarray, higher = more signal;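 note: probe is biotin-labelled aShh protein from a stem cell growth factor screen; measures binding of labelled protein to compounds printed on the slide; score merges feature fluorescence at 667 nm with signal-to-noise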
# [8] = probe aNog binding to arrayed compounds – biochemical, biotinylated probe, 635/667 nm fluorescence, primary screen (AID 1115); conditions: small-molecule microarray, higher = more signal;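 note: probe is biotinylated aNog protein used at 0.15 µg/mL for 1 h at 4 C; z-score combines 667 nm fluorescence of each spot with its signal to noise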
# [9] = target: Torsin-1A-interacting protein 1 (Homo sapiens) (UniProt Q5JTV8); assay: compound microarray binding of lysate hLAP1 – cell lysate, small-molecule microarray, COS7 lysate, 635/667 nm fluorescence, primary screen (AID 1116); conditions: 635 nm fluorescence, higher = more signal
# Sequence of Torsin-1A-interacting protein 1 (Homo sapiens) (Q5JTV8 whole entry, looked up): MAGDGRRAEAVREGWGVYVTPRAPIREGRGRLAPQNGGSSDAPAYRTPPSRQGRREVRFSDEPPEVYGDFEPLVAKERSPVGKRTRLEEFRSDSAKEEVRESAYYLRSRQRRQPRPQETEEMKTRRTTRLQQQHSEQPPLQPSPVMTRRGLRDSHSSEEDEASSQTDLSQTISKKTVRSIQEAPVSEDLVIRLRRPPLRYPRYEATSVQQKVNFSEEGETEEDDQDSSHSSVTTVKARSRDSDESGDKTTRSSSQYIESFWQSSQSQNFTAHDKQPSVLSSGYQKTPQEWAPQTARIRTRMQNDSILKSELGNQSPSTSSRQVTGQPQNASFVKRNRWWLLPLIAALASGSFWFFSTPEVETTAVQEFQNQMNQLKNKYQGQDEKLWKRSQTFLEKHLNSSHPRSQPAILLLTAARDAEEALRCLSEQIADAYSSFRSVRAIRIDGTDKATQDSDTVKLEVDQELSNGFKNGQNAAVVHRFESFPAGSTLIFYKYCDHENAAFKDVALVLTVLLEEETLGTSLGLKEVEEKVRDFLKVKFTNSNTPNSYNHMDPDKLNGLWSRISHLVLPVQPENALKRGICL
# [10] = target: Alpha-bungarotoxin (Bungarus multicinctus) (UniProt P60615); assay: compounds binding labelled alpha-BTX control protein – biochemical, small-molecule microarray, Alexa647 label, 635/667 nm fluorescence, artefact control for SMM control protein annotation, profiling panel (AID 1117); conditions: alpha-BTX-A647 binding fluorescence, higher = more signal
# Sequence of Alpha-bungarotoxin (Bungarus multicinctus) (P60615 whole entry, looked up): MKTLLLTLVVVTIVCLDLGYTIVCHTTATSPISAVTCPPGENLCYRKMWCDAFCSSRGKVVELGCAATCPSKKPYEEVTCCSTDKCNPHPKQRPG
# Albumin (Bos taurus) = Albumin (Bos taurus) (UniProt P02769); assay: compounds binding labelled BSA control protein – biochemical, small-molecule microarray, Alexa647 label, 635/667 nm fluorescence, artefact control for SMM control protein annotation, profiling panel (AID 1118); conditions: BSA-A647 binding, fluorescence 635 nm, higher = more signal;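 note: score merges 667 nm emission intensity and signal-to-noise per printed compound spot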
# Sequence of Albumin (Bos taurus) (P02769 whole entry, looked up): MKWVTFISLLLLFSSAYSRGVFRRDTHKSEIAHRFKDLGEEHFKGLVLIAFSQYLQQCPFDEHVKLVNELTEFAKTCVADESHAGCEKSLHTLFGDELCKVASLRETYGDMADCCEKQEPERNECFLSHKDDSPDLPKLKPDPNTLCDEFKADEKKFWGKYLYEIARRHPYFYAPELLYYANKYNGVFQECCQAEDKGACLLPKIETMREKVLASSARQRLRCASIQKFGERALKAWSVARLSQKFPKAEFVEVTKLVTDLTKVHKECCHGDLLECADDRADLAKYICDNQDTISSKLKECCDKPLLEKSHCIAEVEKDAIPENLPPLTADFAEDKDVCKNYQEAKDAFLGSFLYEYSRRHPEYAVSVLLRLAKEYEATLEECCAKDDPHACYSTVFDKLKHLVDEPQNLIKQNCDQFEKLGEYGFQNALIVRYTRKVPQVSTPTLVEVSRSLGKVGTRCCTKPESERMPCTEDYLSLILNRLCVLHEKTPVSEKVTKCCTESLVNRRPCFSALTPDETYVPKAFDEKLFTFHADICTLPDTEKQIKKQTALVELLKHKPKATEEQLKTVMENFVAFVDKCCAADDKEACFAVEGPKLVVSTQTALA
# [11] = probe aXIP binding to arrayed compounds – biochemical, NeuroSMM set, 635/667 nm fluorescence, primary screen (AID 1119); conditions: small-molecule microarray, higher = more signal, called active from +8 up or from −8 down;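 note: probe is the protein aXip251-270 applied at 1 µg/mL to compound-printed slides; binding of probe to printed compounds measured as 667 nm fluorescence plus signal to noise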
# [12] = probe aNOTCH3 binding on compound microarray – biochemical, small-molecule microarray, 635/667 nm fluorescence, primary screen (AID 1120); conditions: higher = more signal;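 note: probe is a biotin-tagged antibody raised against NOTCH3 rather than NOTCH3 protein; score merges spot fluorescence near 667 nm with spot signal to noise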
# [13] = probe aNOTCH2 binding on compound microarray – biochemical, small-molecule microarray, 635/667 nm fluorescence, primary screen (AID 1121); conditions: higher = more signal;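 note: score merges feature fluorescence read at 667 nm with its signal to noise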
# [14] = target: Carbonic anhydrase 2 (Homo sapiens) (UniProt P00918); assay: compounds binding carbonic anhydrase 2 – biochemical, small-molecule microarray, Alexa647-labelled CAII, profiling panel (AID 1122); conditions: CAII-A647 binding fluorescence, higher = more signal
# [15] = COS7 lysate on small-molecule microarray, probe aHis, 635 nm (AID 1123); conditions: COS7 cell lysate, fluorescence, higher = more signal;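 note: z-score combines 667nm fluorescence intensity with signal-to-noise per printed compound spot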
# [16] = probe aLAP1 signal on lysate-treated microarray – cell lysate, small-molecule microarray, COS7 lysate, primary screen (AID 1124); conditions: probe aLAP1, fluorescence, higher = more signal;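 note: lysate comes from COS7 cells expressing LAP1 and is applied at 0.3 µg/mL; score merges spot fluorescence near 667 nm with signal-to-noise over triplicate slides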
# Sam68 (KHDRBS1) = assay: compounds binding KHDRBS1 protein – biochemical, small-molecule microarray, 635 nm fluorescence, primary screen (AID 1125); conditions: higher = more signal;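 note: score merges 667 nm channel intensity with signal to noise over triplicate slides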
# [17] = test system: Chordin-like protein 2 (CHRDL2); assay: compounds binding chordin-like 2 – biochemical, small-molecule microarray, 635 nm fluorescence, primary screen (AID 1126); conditions: fluorescence 635 nm, higher = more signal;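 note: printed compound slides probed with Chrdl2 protein at 4 µg/mL for 1 h at 4 C; score merges 667 nm emission intensity with signal to noise over three replicate slides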
# [18] = target: Concanavalin-A (Canavalia ensiformis) (UniProt P02866); assay: compounds binding concanavalin A lectin – biochemical, small-molecule microarray, Alexa647 label, 635 nm, artefact control for SMM control protein annotation, primary screen (AID 1127); conditions: ConA-A647 binding fluorescence, higher = more signal;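 note: z combines 667 nm emission intensity with signal-to-noise across three replicate slides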
# Sequence of Concanavalin-A (Canavalia ensiformis) (P02866 whole entry, looked up): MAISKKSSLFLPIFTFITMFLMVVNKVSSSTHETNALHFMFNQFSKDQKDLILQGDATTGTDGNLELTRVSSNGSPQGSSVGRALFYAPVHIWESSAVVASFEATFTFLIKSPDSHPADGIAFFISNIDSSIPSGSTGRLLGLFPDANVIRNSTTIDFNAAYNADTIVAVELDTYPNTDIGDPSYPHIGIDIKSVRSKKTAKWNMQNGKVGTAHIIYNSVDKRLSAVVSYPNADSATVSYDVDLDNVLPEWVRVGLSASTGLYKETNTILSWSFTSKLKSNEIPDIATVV
Compound,composite z-score [1],z-score [2],composite z-score [3],composite z-score [4],composite z-score [5],composite z-score [6],composite z-score [7],composite z-score [8],composite z-score [9],composite z-score [10],composite z-score (Albumin (Bos taurus)),composite Z-score [11],composite z-score [12],composite z-score [13],composite z-score [14],composite z-score [15],composite z-score [16],composite z-score (Sam68 (KHDRBS1)),composite z-score [17],composite z-score [18]
COC(=O)[C@@]1(Cc2ccc(F)cc2)[C@H]2c3cc(C(=O)N(C)C)n(Cc4cccc5ccccc45)c3C[C@H]2CN1C(=O)c1ccccc1,1.12,-1.57,-0.856,0.0818,0.189,0.492,1.76,1.53,1.17,-0.145,0.617,0.0828 (inactive),0.223,0.168,0.86,4.13,0.881,0.343,-0.967,0.162
COC(=O)[C@@]1(Cc2ccccc2)[C@H]2c3cc(C(=O)N(C)C)n(CCF)c3C[C@H]2CN1C(=O)c1ccccc1,0.233,-1.66,-0.555,2.8,1.31,-0.0118,-0.305,-0.52,3.08,1.43,1.11,0.507 (inactive),0.62,0.334,0.531,3.26,1.08,0.302,-0.927,0.517
CC(C)N1CC=CC23O[C@@H]4/C=C\CCCOC(=O)C4[C@H]2C(=O)N(C(C)CO)[C@@H]3C1=O (stereo not given in full),-0.7,0.314,-0.794,-0.814,-0.242,-0.308,-0.167,-0.356,-0.401,-0.393,-0.446,0.0835 (inactive),-0.24,-0.177,0.913,0.17,-0.443,-0.222,-0.956,-0.313
COc1ccc(C(=O)Nc2cccc(CN3C(=O)[C@]4(O[C@H](CC(=O)N(CCO)Cc5ccccc5)[C@@H]([Si](C)(C)c5ccc(OC)cc5)[C@@H]4C)c4ccccc43)c2)cc1,0.753,-3.73,0.546,-0.0878,-0.342,0.093,-0.0192,-0.0315,0.566,0.696,-0.211,0.264 (inactive),0.0141,-0.046,0.325,1.51,-0.0351,0.775,0.972,0.762
CC[C@H]1C2=C3C(CC[C@H]4C(OCc5ccc(F)cc5C(F)(F)F)OC[C@](C)([C@@H]34)N(C(=O)OC(C)(C)C)C2)C(COC(C)=O)C1COC(C)=O (stereo not given in full),1.35,-0.567,-0.747,1.97,1.15,0.24,1.15,-0.313,0.0366,0.729,0.761,-0.0238 (inactive),0.335,0.173,0.345,2.76,0.2,1.29,-1.23,0.957
C#CCN(C(=O)OC(C)(C)C)[C@H](CO)c1ccccc1,0.486,0.712,0.353,-0.528,-0.964,-0.18,-0.138,-0.141,0.391,0.0876,0.632,0.32 (inactive),-0.0043,-0.146,0.0604,0.125,0.183,0.689,0.105,0.0388
COc1ccc(C(O)C2C=CC3C(=O)N(C)C(=O)C3N2Nc2ccccc2)cc1 (stereo not given),1.22,-1.14,-0.132,0.675,0.283,0.0792,0.462,1.76,0.916,1.38,0.986,0.195 (inactive),0.344,0.0753,0.376,2.87,0.388,1.28,-0.224,1.17
CCc1cccc(NC(=O)O[C@H]2[C@H](OC(=O)Nc3ccccc3-c3ccccc3)[C@H](OC(=O)Nc3ccccc3-c3ccccc3)[C@@H](OC)O[C@@H]2CO)c1,1.42,-1.95,0.588,1.44,-0.301,0.179,0.0796,-0.318,1.81,1.29,0.715,0.814 (inactive),0.122,-0.0273,0.728,2.04,0.0611,1.28,0.478,1.12
CCOC(=O)C[C@H]1[C@H](OC(=O)c2ccc(-c3ccccc3)cc2)[C@@H](NC(=O)c2ccc(-c3ccccc3)cc2)c2cc(OCCCO)ccc2N1C(=O)c1ccccc1,1.01,-1.22,0.71,1.1,0.912,-0.0721,0.0278,0.412,0.322,1.14,0.771,0.884 (inactive),0.0916,-0.129,0.277,0.895,0.331,1.32,-0.0105,1.06
COCCOC(=O)N1C(=O)[C@@]2(c3cc(C#CCNC(N)=O)ccc31)[C@H](C(N)=O)[C@H]1C(=O)O[C@H](c3ccccc3)[C@H](c3ccccc3)N1[C@@H]2c1ccc(O)cc1,-0.109,0.494,-0.0417,0.062,0.662,-0.0384,0.288,-0.0245,0.0743,-0.285,-0.153,0.003 (inactive),0.153,0.234,0.606,0.609,-0.545,-0.148,0.267,-0.267
CC(C)[Si](C#Cc1ccccc1)(O[C@H](c1ccccc1)c1cn(Cc2ccccc2)nn1)C(C)C,0.657,0.167,0.0441,-0.49,-1.67,-0.169,-0.138,-0.138,0.567,0.579,0.939,0.708 (inactive),-0.127,-0.189,0.57,0.467,0.471,0.879,0.664,1.17
